Measured values: PubChem BioAssay (NCATS)
Inconclusive results are not listed. Entries that show only a call come without a potency. Calls of active or inactive are those of the source. Unless noted, calls come from the whole dose curve; as a rule, active = well fitted curve in the direction sought with a large enough effect; inconclusive = small, poorly fitted or top-dose-only effect, or another doubt; inactive = no such curve, though single readings can be large; an effect the other way counts as inactive or inconclusive. Where a SMILES comes first, the peptide text is derived from it. The star is where a group is joined. AFC = O=c1cc(C(F)(F)F)c2ccc(N*)cc2o1

Legend:
[1] = Primary fluorescence-based thiol-reactive (MSTI) qHTS assay for identification of artifact compounds. (AID 1845221);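 note: series mostly up to about 54 µM; thiol-reactive compounds lower the probe fluorescence signal; nearly all actives have a fitted effect of over 65% in size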
Method in brief: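 A multi-concentration qHTS design tested compounds against 4 uM MSTI, pH 7.4 phosphate-buffered saline. Plates were protected from light for 1 h at room temperature before imaging fluorescence.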

[2] = test system: Nanoluciferase (engineered Oplophorus gracilirostris luciferase); test: Primary Nanoluciferase (NLuc) qHTS assay for identification of artifact compounds. (AID 1845222); note: potency is the fitted concentration of half-maximal effect
Method in brief: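 Concentration-response data were obtained by luminescence after 5 min with Nano-Glo substrate at 1:100. The enzyme was diluted S16 NLuc-expressing cell medium, preincubated with compound for 15 min at RT. Curves were fitted with a 4-parameter Hill model.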

[3] = Primary redox qHTS assay for identification of artifact compounds. (AID 1845223)
Method in brief: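 Amplex Red (25 uM) and HRP (250 mU/mL) in HBSS, with compounds for 15 min, then 250 uM DTT for 30 min, room temperature, dark. Fluorescence 525/598 nm read; normalized to DMSO and 10 uM DA3003; Hill fit.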

[4] = qHTS drug screen for cell cycle checkpoint inhibitors in PARPi-resistant BRCA-mutant ovarian cancer cell lines. (AID 1963452; calls by dose curve); settings: PEO1/OlaR viability, CellTiter-Glo luminescence, 96 h, stronger effect = lower value
Method in brief: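 PEO1, PEO4 and PEO1/OlaR ovarian cancer cells, 600 per well, exposed 96 h at 37C to a dilution series. Viability read by CellTiter-Glo luminescence, normalized to DMSO and empty wells; activity summarized as Z-AUC.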

[5] = biological target: Luciferin 4-monooxygenase (Photinus pyralis) (UniProt P08659); test: Primary firefly luciferase (FLuc) qHTS assay for identification of artifact compounds. (AID 1845220); note: nearly all actives have a fitted effect of over 60% in size
Method in brief: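 Reaction readout was CCD-imaged luminescence, taken 5 min after adding 10 nM purified firefly enzyme to compound-treated wells holding 10 uM luciferin and ATP in pH 7.6 buffer.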

[6] = biological target: Phospholipid hydroperoxide glutathione peroxidase GPX4 (Homo sapiens) (UniProt P36969); test: Primary qHTS Assay for Inhibitors of Recombinant Selenoprotein Glutathione Peroxidase 4 (GPX4) (AID 1845192); note: nearly all actives have a fitted effect of over 65% in size; note: potency is the fitted concentration of half-maximal effect
Phospholipid hydroperoxide glutathione peroxidase GPX4 (Homo sapiens), sequence (P36969 whole entry, looked up): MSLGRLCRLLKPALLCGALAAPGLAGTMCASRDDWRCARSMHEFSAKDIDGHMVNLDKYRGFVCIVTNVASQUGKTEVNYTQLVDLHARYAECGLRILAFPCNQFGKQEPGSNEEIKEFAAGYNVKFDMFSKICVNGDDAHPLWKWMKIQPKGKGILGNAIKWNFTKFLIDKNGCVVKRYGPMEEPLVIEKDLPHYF
Method in brief: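 GR-coupled readout: 100 nM GR, 1 mM GSH, 0.5 mM NADPH; NADPH fluorescence (ex 340/em 450 nm) read at t=0 and after 15 min RT. GPX4 200 nM, preincubated 30 min with compound; substrate 0.5 mM CHP.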

[7] = measured here: PEO1 parental Z-AUC

| Compound | Potency [1] | Potency [2] | Potency [3] | Z-AUC [4] | Z-AUC [4, 7] | Z-AUC ([4]; measured here: PEO4 Z-AUC) | Potency [5] | Potency [6] |
| --- | --- | --- | --- | --- | --- | --- | --- | --- |
| CS(=O)(=O)c1ccc(-c2nnc(/C=C/c3nnc(-c4ccc(C#N)cc4)o3)n2-c2ccccc2Cl)nc1 | inactive | 12 µM (active) | inactive | -0.316 (inactive) | 0.177 | -0.0878 |  |  |
| COc1cc2nc(N3CCC(N4CCCCC4)CC3)nc(NC3CCCCCC3)c2cc1OC | inactive | inactive | inactive |  |  |  | inactive |  |
| COc1cccc2cc3c(c(O[C@@H]4O[C@H](CO[C@@H]5O[C@H](CO)[C@@H](O)[C@H](O)[C@H]5O)[C@@H](O)[C@H](O)[C@H]4O)c12)C(C)OC3=O (stereo partly drawn) |  | inactive | inactive |  |  |  | inactive | 9.88 µM (active) |
| CS(=O)(=O)NCC1CCC(Nc2nc3c(s2)CCSc2ccccc2-3)CC1 (stereo not drawn) |  | inactive | inactive |  |  |  | inactive | inactive |
| N#Cc1ccc(-c2cnc3[nH]cc(NC(=O)c4cccnc4)c3c2)cc1 |  | inactive | inactive |  |  |  | inactive | inactive |
| CNC(=O)c1cccc(-c2ccc3c(N4CCOC[C@@H]4C)nc(N4CCOC[C@@H]4C)nc3n2)c1 | inactive | inactive | inactive | -1.02 (inactive) | -0.895 | -0.994 | inactive | inactive |
| Cc1ccc(C(=O)N(CCCN)C(c2nc3cc(Cl)ccc3c(=O)n2Cc2ccccc2)C(C)C)cc1 (stereo not drawn) | inactive | inactive | inactive |  |  |  |  | inactive |
| COc1cc2nc(N3CCCC3)nc(NCCCCCN3CCCC3)c2cc1OC | inactive | inactive | inactive |  |  |  | inactive |  |
| CC(C)CN(C[C@@H](O)[C@H](Cc1ccccc1)NC(=O)O[C@@H]1CO[C@H]2OCC[C@H]21)S(=O)(=O)c1ccc(N)cc1 | inactive | inactive | inactive |  |  |  |  | inactive |
| O=[N+]([O-])c1cn2c(n1)OCC(OCc1ccc(OC(F)(F)F)cc1)C2 (stereo not drawn) |  | inactive | inactive |  |  |  | inactive | inactive |
| CC(=O)N[C@@H](Cc1c[nH]c2ccccc12)C(=O)N[C@@H](CCC(=O)O)C(=O)N[C@@H](Cc1cnc[nH]1)C(=O)N[C@@H](CC(=O)O)C(=O)Nc1ccc2c(C(F)(F)F)cc(=O)oc2c1 (Ac-WEHD-{AFC}) | inactive | inactive | inactive |  |  |  | inactive |  |
| Cc1cc(=O)oc2c(C=O)c(O)ccc12 |  | inactive |  |  |  |  | inactive |  |
| CC(Oc1ccc2[nH]nc(/C=C/c3cnn(CCO)c3)c2c1)c1c(Cl)cncc1Cl (stereo not drawn) |  | inactive |  |  |  |  | inactive | inactive |
| Cc1ccc(-c2ccc3c(ccc4sc5c(c43)NC[C@@H](C)NC5=O)n2)cn1 | inactive | inactive | inactive | -0.119 (inactive) | 0.305 | -0.383 | inactive |  |
| Nc1nc(-n2cc(C(=O)O)c(=O)c3cc(F)c(N4CC(O)C4)c(Cl)c32)c(F)cc1F |  |  | inactive |  |  |  | inactive | inactive |
| CCCNc1ccc2ncc(-c3ccc4[nH]ncc4c3)n2n1 |  | inactive | inactive |  |  |  | inactive |  |
